The results in this text go back to PubChem BioAssay AID1565 (Sanford-Burnham Center for Chemical Genomics, 2009).

Structures are written as SMILES. Out of some 290,000 compounds screened, about 3,200 (1.1%) were called active. Rule as the data show it: active = inhibition above about 60%; inactive = the rest. The entries come from a sample that favours actives as a whole.

Chain of Phosphoethanolamine/phosphocholine phosphatase (Homo sapiens) (Q8TCT1 whole entry, looked up): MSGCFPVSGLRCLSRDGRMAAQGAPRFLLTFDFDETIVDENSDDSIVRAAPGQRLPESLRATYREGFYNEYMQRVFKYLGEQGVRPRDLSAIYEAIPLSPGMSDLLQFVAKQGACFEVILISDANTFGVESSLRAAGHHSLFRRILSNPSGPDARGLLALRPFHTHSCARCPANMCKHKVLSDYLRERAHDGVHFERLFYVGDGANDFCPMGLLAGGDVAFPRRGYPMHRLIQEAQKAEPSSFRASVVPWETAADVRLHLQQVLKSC

This assay addresses Phosphoethanolamine/phosphocholine phosphatase (Homo sapiens) (UniProt Q8TCT1). The assay can be described thus: PubChem AID 1565. The conditions noted are these: recombinant PHOSPHO1, absorbance phosphatase assay; at 13.3 µM; hits give high values.
For `CCCCn1c(=S)[nH]c2ccccc2c1=O`, the inhibition – broadly, the drop in the measured response relative to a control, in per cent – was -12.1% (inactive). `S=c1[nH]nc2c3c4c(sc3ncn12)CCCC4`: the inhibition is 106% (active). Turning to `COc1ccc(C(=O)NC2CC2)cc1OC1CCN(Cc2ccc(SC)cc2)CC1`, the inhibition was 27.3% (inactive). The same measure for `CCOc1ccc(OCc2ccc(C(=O)N(C)c3ccccc3)o2)cc1`: 18.7% (inactive); for `Cc1cccc(-n2nc3c(c2NC(=O)c2cc4ccccc4o2)CS(=O)(=O)C3)c1`: 12.5% (inactive); for `Cc1ccc(S(=O)(=O)Nc2nc3ccccc3nc2N2CCc3ccccc3C2)cc1`: 10.5% (inactive).

Turning to `Fc1ccc(/C=N/n2c(COc3ccccc3)n[nH]c2=S)cc1`, the inhibition is 5.5% (inactive). Consider `O=C(O)c1ccccc1CSc1nc2ccccc2s1`, for which the inhibition is -3.9% (inactive). In the case of `COc1ccc(CNC(=O)C(NS(=O)(=O)c2cccc3nsnc23)C(C)C)cc1` (stereo unspecified), the inhibition is 59.8% (inactive). Consider `Cc1ccc(CN2CCC(n3nccc3NC(=O)CCCc3ccccc3)CC2)o1`, for which the inhibition was 2.6% (inactive). `CC(C)c1ccc(S(=O)(=O)N2CCN(C(=O)c3ccc(N4CCCC4)c([N+](=O)[O-])c3)CC2)cc1`: the inhibition was 14.7% (inactive). As for `Cc1ccc(C)c(NC(=S)NNC(=S)Nc2ccc(C(C)C)cc2)c1`, the inhibition was -6.1% (inactive).

As to `O=S(=O)(NCc1ccccc1)c1ccc(S(=O)(=O)N2CCCC2)cc1`, the inhibition was 3.4% (inactive). As for `CN(C(=O)c1cccc([N+](=O)[O-])c1)c1ccccc1C(=O)NCc1ccccc1`, the inhibition is 61% (active). As for `CN(CC(=O)Nc1ccccc1C(F)(F)F)C(=O)Cc1ccccc1F`, the figure is 18.7% (inactive); as for `OC(COc1ccc2ccccc2c1)CN1CCOCC1` (stereo unspecified), 8% (inactive). For `Cc1nnc(SCC(=O)Nc2ccc(S(=O)(=O)Nc3ccc(Cl)nn3)cc2)s1`, the inhibition is 7.5% (inactive).

Regarding `CC1CCC(NC(=O)CN(C)S(=O)(=O)c2ccc3c(c2)c(=O)n(C)c(=O)n3C)CC1` (stereo unspecified), the inhibition is 58.3% (inactive). As for `CCC(C(=O)OC)n1cnc2c(oc3ccccc32)c1=O` (stereo unspecified), the inhibition was 1% (inactive). As for `CC(=O)c1ccc(N2Cc3ccccc3C2)cc1`, the inhibition is 29.1% (inactive). Turning to `CCOc1ccc2c(c1)c(=O)c(S(=O)(=O)c1ccc(C)cc1)cn2CC`, the inhibition was 47.5% (inactive). For `O=Cc1c(NCCc2cccc(F)c2)c2ccccc2[nH]c1=O`, the inhibition was 19.2% (inactive). In the case of `O=C(CNC(=O)c1ccccc1)NCC(=O)OCc1ccc(Cl)cc1`, the inhibition is 62.3% (active). On to `Cc1cccc(-c2noc(-c3ccc(F)cc3)n2)c1`, for which the inhibition is -3.7% (inactive). As to `Cc1cc(S(=O)(=O)NCc2ccccn2)c(Cl)cc1Cl`, the inhibition was 29.5% (inactive). Turning to `CCN(CC(=O)NCc1cccs1)C(=O)c1cccc(S(=O)(=O)Nc2ccccc2OC)c1`, the inhibition was 60.6% (active).

`Cc1cc(N2CCN(S(=O)(=O)c3ccc(C)c(C)c3)CC2)c2ccccc2n1`: the inhibition was -5.3% (inactive).

`CC1CCN(CC(O)COc2ccc(C(=O)c3ccccc3)cc2)CC1` (stereo unspecified): the inhibition was 8.5% (inactive). Take `CCOc1cc(C(=S)N2CCOCC2)ccc1O`: the inhibition was 96.3% (active).

As for `CCCCCCC(=O)Nc1nc(C)c(-c2csc(Nc3cccc(OC)c3)n2)s1`, the inhibition was 104% (active). The same measure for `Cc1ccccc1N1CCN(C2CCCN(C(=O)c3cn4c(C)cccc4n3)C2)CC1` (stereo unspecified): 22.3% (inactive); for `O=C(C1CC(=O)N(c2ccc(F)cc2)C1)N1CCN(c2ccccc2)CC1` (stereo unspecified): 42.6% (inactive); for `Cc1cc(C(=O)CSc2nc(N)cc(=O)[nH]2)c(C)n1Cc1ccco1`: 14.9% (inactive). As to `Cn1cc(S(=O)(=O)Nc2ccc(Cl)cc2Cl)c(=O)n(C)c1=O`, the inhibition is 20.2% (inactive). The same measure for `CCN(CC)C(=O)c1sc2nc(-c3ccccc3)ccc2c1N`: 21.4% (inactive); for `CCCCn1c(=S)[nH]c2cc(S(=O)(=O)N3CCCCC3)ccc21`: 99.7% (active). For `Nc1nnc(SCn2nnc3ccccc3c2=O)s1`, the inhibition was 16.1% (inactive).

For the compound `CCOC(=O)c1cc(S(=O)(=O)NCCc2ccc(OC)c(OC)c2)cn1C`, the inhibition is 69.7% (active). With `Cc1ccc(CC2C(=O)N(c3ccc(F)cc3)C(=O)C2C)cc1` (stereo unspecified), the inhibition is -2.6% (inactive). With `CC(=O)OCCN(CCCn1c(-c2ccncc2)nc2ccccc21)c1nc(-c2ccc(C)cc2)cs1`, the inhibition was 20.2% (inactive). Take `CCCC(C)c1nnc(NC(=O)C2CC(=O)N(c3ccc(OCC)cc3)C2)s1` (stereo unspecified): the inhibition is 36.2% (inactive).

`COc1cccc(NC(=O)CCNS(=O)(=O)c2ccc3c(c2)oc(=O)n3C)c1`: the inhibition was 59.6% (inactive). Turning to `CCn1c(COc2ccc(OC)cc2)nnc1SCC(=O)Nc1cc(OC)ccc1OC`, the inhibition was -14.1% (inactive). The same measure for `Cc1ccnc(NC(=O)C(C)N2C(=O)c3ccccc3C2=O)c1` (stereo unspecified): 60% (active). With `CCOc1ccc(C(C)=O)cc1CSc1nnc(-c2ccncc2)n1CCOC`, the inhibition was -31.5% (inactive). The same measure for `CCOC(=O)c1ccc(NC2Nc3cc(C)nn3S2)cc1` (stereo unspecified): 62.2% (active). Consider `COc1cc2[nH]c(=S)n(Cc3ccc(F)cc3)c(=O)c2cc1OC`, for which the inhibition is -42.1% (inactive). As for `COc1ccc(CCNC(=O)CN(C)S(=O)(=O)c2ccc3nc(C)sc3c2)cc1OC`, the figure is 3.8% (inactive).

In the case of `Cc1nn(C)cc1CNC(=O)Nc1ccc(Cl)cc1`, the inhibition was 8% (inactive). Regarding `O=C(CN(C(=O)c1csnn1)c1ccc(Br)cc1)NC1CCCC1`, the inhibition was 26.9% (inactive). On to `O=C(Nc1ccccc1)N1CCN(C(=O)Nc2ccccc2)CC1`, for which the inhibition is 15.9% (inactive).

`COc1ccc(C(=O)CSc2nnc(COc3ccccc3)n2Cc2ccco2)cc1`: the inhibition is 91.7% (active). With `CCC(C)(C)NC(=O)CN(C(=O)CCC(=O)Nc1nccs1)c1ccc2c(c1)OCO2`, the inhibition was 28% (inactive). As for `O=S(=O)(Nc1ccc2[nH]ncc2c1)c1ccccc1Cl`, the figure is -129% (inactive); as for `Cc1ccccc1OCCC(=O)OCC(=O)NC(C)c1ccccc1` (stereo unspecified), 64.7% (active); as for `COc1ccccc1NC(=O)CSc1nnc(C)n1CC1CCCO1` (stereo unspecified), 2.5% (inactive). In the case of `CCOC(=O)c1c(C)n(C)c2ccc(OC)c(NC(=O)CN3CCC4(CC3)OCCO4)c12`, the inhibition was 96.8% (active).

Regarding `COc1ccc(CN2CCC(n3nccc3NC(=O)CCCc3ccccc3)CC2)cc1C`, the inhibition is 37.7% (inactive). `Cc1cc(NC(=O)CCC(=O)N(Cc2ccccc2)C(C(=O)NC2CCCC2)c2ccc(C)o2)no1` (stereo unspecified): the inhibition is 46.2% (inactive). With `Cc1ccc(S(=O)Cc2ccc(C(=O)N3CCN(C4CCCCC4)CC3)o2)cc1` (stereo unspecified), the inhibition is 26.1% (inactive). As for `Cc1ccc2[nH]c(=O)c(CC(=O)O)c(-c3ccccc3)c2c1`, the inhibition is 7.8% (inactive). Turning to `CCc1ccc(OCC2c3cc(OC)c(OC)cc3CCN2C(C)=O)cc1` (stereo unspecified), the inhibition was 42% (inactive). For `CCCOC1CCCN(Cc2cn(C)nc2-c2ccccc2F)C1` (stereo unspecified), the inhibition was 60.1% (active).

For the compound `Cc1ccc(C(=O)Nc2nnc(-c3cccs3)s2)cc1C`, the inhibition is 60.1% (active).

`CC1Sc2ccc(S(=O)(=O)CCC(=O)NCc3ccccc3Cl)cc2NC1=O` (stereo unspecified): the inhibition is -22.3% (inactive). As for `Cc1c(CCC(=O)N[C@@H](CC(C)C)C(=O)O)c(=O)oc2c(C)c3oc4c(c3cc12)CCCC4`, the figure is 31.6% (inactive); as for `Cc1cc(C)c(SCCc2ccncc2)c(C)c1`, 24.1% (inactive). As to `Oc1ccc(Br)cc1/C=N/Nc1ccccn1`, the inhibition is 22.9% (inactive).

As to `Cc1nc(NC(=O)c2ccc3c(c2)OCCO3)ccc1Br`, the inhibition was 7.6% (inactive). As to `COC(=O)Cc1cnc(NC(=O)CSc2nc(C(C)C)cc(=O)[nH]2)s1`, the inhibition was 26.5% (inactive). With `CCOC(=O)CSc1nnc(-c2ccco2)n1C`, the inhibition was -19.7% (inactive).

Turning to `CC(=O)c1cc(C#N)c(N2CCCCC2)nc1C`, the inhibition was 1.5% (inactive). As for `O=S1(=O)N=C(N(CCO)/N=C/c2ccccc2F)c2ccccc21`, the figure is 28.4% (inactive).

Take `COc1ccc(-c2nnc(NC(=O)CS(=O)(=O)c3ccc(Cl)cc3)o2)c(OC)c1`: the inhibition is 46.9% (inactive). On to `COc1cccc2cc(C(N)=O)/c(=N\NC(=O)c3ccccc3)oc12`, for which the inhibition was 43.7% (inactive). For the compound `NC(=O)C(Cc1ccccc1)NC(=O)C12CC3CC(CC(C3)C1)C2` (stereo unspecified), the inhibition is 24.1% (inactive). For `O=C(c1cccc(-n2cccc2)c1)N1CCN(S(=O)(=O)c2ccc(F)cc2)CC1`, the inhibition is -102% (inactive). For the compound `O=C(CN1CCN(C/C=C/c2ccccc2)CC1)Nc1ccc(F)cc1F`, the inhibition is 35.8% (inactive). In the case of `Cc1cc(C)c(OCC(=O)N/N=C/c2ccco2)c(C)c1`, the inhibition was -1.4% (inactive).

For `CCOc1ccc(/C=C2\SC(=S)N(NC(=O)c3ccncc3)C2=O)cc1OC`, the inhibition was 23.7% (inactive). For `O=C(CSc1nc(Nc2ccccc2)nc(N2CCOCC2)n1)Nc1cc(Cl)ccc1O`, the inhibition is 61% (active). With `COc1ccc(C(=O)C2CCCN(C(=O)c3ccc(OC)o3)C2)c(C)c1` (stereo unspecified), the inhibition was -0.6% (inactive). On to `O=C(NC1CCCC1)C(=O)c1c[nH]c2ccccc12`, for which the inhibition is 62.6% (active). As to `O=C(Nc1ccc(C2CC2(Cl)Cl)cc1)c1cccc([N+](=O)[O-])c1` (stereo unspecified), the inhibition was -31.5% (inactive).

For the compound `CCc1ccc(-c2cc3c(=O)n(CC(=O)NCCCN4CCN(Cc5ccccc5)CC4)nc(C)n3n2)cc1`, the inhibition is 26.1% (inactive). With `Cc1onc(C(=O)NN)c1C(=O)N1CCN(C(c2ccccc2)c2ccccc2)CC1`, the inhibition was -25.8% (inactive).

Consider `CSCCC(NC(=O)c1ccc(=O)n(C)n1)c1nc2ccccc2[nH]1` (stereo unspecified), for which the inhibition is 79.8% (active). On to `C=CCn1c(-c2ccccc2OCC)n[nH]c1=S`, for which the inhibition was -30.9% (inactive). With `CCOc1ccc(NC(=O)CCCCCN2C(=O)[C@@H]3Cc4ccccc4CN3C2=O)cc1`, the inhibition is 6.8% (inactive). The same measure for `O=C(c1ccc(S(=O)(=O)N2CCOCC2)cc1)N1CCN(c2ccccc2)CC1`: 7.1% (inactive); for `S=c1[nH]ccn1-c1ccc(Cl)cc1`: -13% (inactive).
